Data as given in article PMC4336329 (PLoS ONE, 2015).
The whole screen tested about 310,000 compounds, of which about 14,000 (4.5%) showed an effect of 50% or more. The effect is printed as a negative number. What follows is part of a selection rich in strong results, with near analogues and random picks from the rest.

What follows are compounds tested against human ether-à-go-go-related gene (hERG) potassium channel (human, UniProt Q12809) (assay: primary screen, population patch clamp on CHO cells stably expressing hERG; higher = less effect of the substance).
human ether-à-go-go-related gene (hERG) potassium channel, sequence (Q12809 whole entry, looked up): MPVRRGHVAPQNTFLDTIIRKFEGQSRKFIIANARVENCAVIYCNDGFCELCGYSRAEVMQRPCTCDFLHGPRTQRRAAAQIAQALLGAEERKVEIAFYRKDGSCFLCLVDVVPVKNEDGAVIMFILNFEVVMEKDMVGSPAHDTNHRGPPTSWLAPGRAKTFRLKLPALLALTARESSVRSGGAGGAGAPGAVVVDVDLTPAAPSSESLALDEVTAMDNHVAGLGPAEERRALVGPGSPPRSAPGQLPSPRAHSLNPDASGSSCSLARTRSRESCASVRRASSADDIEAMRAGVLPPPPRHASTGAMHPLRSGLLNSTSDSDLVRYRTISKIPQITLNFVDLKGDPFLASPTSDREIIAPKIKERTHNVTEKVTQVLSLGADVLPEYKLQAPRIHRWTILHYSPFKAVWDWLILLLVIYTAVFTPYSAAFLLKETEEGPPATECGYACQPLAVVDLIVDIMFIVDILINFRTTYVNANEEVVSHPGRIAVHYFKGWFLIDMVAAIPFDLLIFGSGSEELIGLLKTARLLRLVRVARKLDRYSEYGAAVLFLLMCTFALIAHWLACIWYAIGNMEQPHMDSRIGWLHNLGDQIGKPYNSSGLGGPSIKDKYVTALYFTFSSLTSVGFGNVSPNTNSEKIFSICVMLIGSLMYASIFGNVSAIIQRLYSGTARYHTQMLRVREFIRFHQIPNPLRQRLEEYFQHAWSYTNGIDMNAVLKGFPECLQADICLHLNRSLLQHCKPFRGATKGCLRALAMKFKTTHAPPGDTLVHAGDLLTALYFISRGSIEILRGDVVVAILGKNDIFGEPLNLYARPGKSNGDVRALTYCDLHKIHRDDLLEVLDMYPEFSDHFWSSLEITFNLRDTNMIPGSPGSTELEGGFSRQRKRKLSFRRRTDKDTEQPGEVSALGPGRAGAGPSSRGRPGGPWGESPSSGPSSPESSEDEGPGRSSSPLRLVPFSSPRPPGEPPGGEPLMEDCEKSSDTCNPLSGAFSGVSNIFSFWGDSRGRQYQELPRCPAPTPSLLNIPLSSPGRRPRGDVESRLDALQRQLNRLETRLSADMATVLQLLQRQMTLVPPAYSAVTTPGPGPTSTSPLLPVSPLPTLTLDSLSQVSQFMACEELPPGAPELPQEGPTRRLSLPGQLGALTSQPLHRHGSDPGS
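Also: peak tail current of the secondary pulse compared with the same well before compound.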

Compound	hERG current change (%, negative = inhibition) at 10uM [%]
CC(=O)Nc1cc(C(=O)NCCN2CCN(Cc3ccccc3)CC2)ccc1Sc1ccc(C)cc1	-63.6
COc1ccc(-c2nn(CCC#N)cc2C(=O)Nc2ccccc2Br)cc1[N+](=O)[O-]	-39.6
CN1CCN(c2nc(N3CCN(CCO)CC3)nc3ccccc23)CC1.Cl	7.33
O=C(CSc1nnc(CNC(=O)c2ccccc2F)o1)NCc1ccccc1	-7.93
O=C(Nc1cccc(-n2cnnn2)c1)c1ccc(Cl)cc1Cl	4.58
O=C1CN(C(=O)c2c(F)cccc2F)C(c2ccc(F)cc2)c2cc(Br)ccc2N1 (stereo not drawn)	-35.8
Cc1c(C)n(C)c2ccc(C(=O)N3CCN(c4ccccc4)CC3)cc12	-5.05
Cc1ccc(CNC(=O)C2CCC(=O)N(CCc3ccc(Cl)cc3)C2)s1 (stereo not drawn)	-69.4
OCCC1CN(Cc2cccn2-c2cccnc2)CCN1CCc1ccccc1 (stereo not drawn)	-65.2
N=c1c2c3c(sc2ncn1Cc1ccccc1)CCCC3	-49.7
CCOC(=O)c1ccccc1NC(=S)N1CCN(C2CCCCC2)CC1	-62.3
Cc1ccc(C(=O)c2cc([N+](=O)[O-])ccc2N2CCCCC2)cc1	-5.08
Cc1ccc(CNC(=O)NC23CC4CC(CC(C4)C2)C3)cc1	7.24
CC(=O)Nc1ccc(NC(=O)c2sc(-c3ccccc3)nc2C)cc1	10.6
Brc1ccc2nc(-c3cccs3)c(NCC3CCCO3)n2c1 (stereo not drawn)	-52.6
CCOC(=O)c1cc(-c2ccc(OC(F)F)cc2)nc2nc(SC)[nH]c(=O)c12	-42.7
Cc1onc(C(=O)N2CCOCC2)c1[N+](=O)[O-]	19.8
CCCCCc1cc(=O)oc2c(C(CCN3CCCC(C)C3)c3cc(OC)c(OC)c(OC)c3)c(OC)cc(OC)c12 (stereo not drawn)	-64.4
C=CCc1cc(OC)ccc1OCCOCCN1CCc2ccccc2C1.O=C(O)C(=O)O	-71
CCC(=O)Nc1ccc2c(c1)nc(CCN1CCN(c3ccccn3)CC1)n2C	-18.3
COCC(=O)Nc1ccc(F)cc1	18.6
Cc1ccc(-c2c(C(=O)N3CCOCC3)oc(=O)c3ccccc23)cc1	-17.8

Compound	hERG current change (%, negative = inhibition) at 10uM [%]
CCCCCOC(=O)c1ccc(N2C(=O)C3C4C=CC(C4)C3C2=O)cc1 (stereo not drawn)	-6.84
O=C(c1cccs1)c1coc2ccc(O)c(CN3CCOCC3)c12	-69.1
CCCn1cnc2cc(NCc3ccccn3)ccc21	-18.8
O=C(NC1CCCC1)C(c1cccnc1)N(C(=O)c1csnn1)C1CCCC1 (stereo not drawn)	13
CN1C(C(=O)NCC2CC2)CC2Cn3c(nc4cc(Cl)c(Cl)cc43)C21 (stereo not drawn)	-34.3
COc1ccc(CCNC(=O)CSCc2ccc([N+](=O)[O-])cc2)cc1	-44.8
COc1ccccc1NC(=O)C1CCCN(c2nc(C)cc(C)n2)C1 (stereo not drawn)	-10
O=C(CCNS(=O)(=O)c1ccccc1C(F)(F)F)NCC(c1ccco1)N1CCCCC1 (stereo not drawn)	0.519
O=C(CN1CCc2ccccc2C1)Nc1cc(S(=O)(=O)N2CCOCC2)ccc1N1CCCC1	0.983
O=C(c1cc(-c2ccncc2)nc2ccc(Cl)cc12)N1CCN(Cc2ccc3c(c2)OCO3)CC1	-46.7
CCCCCCCCOC(=O)c1nc(Cl)c(Cl)c(N)c1Cl	-66.3
COc1ccc(OCC(=O)NCCCCCCNC(=O)COc2ccc(OC)cc2)cc1	10.6
O=C(CSc1ccc(Cl)cc1Cl)N1CCC(c2nc3ccccc3s2)CC1	-14.5
Cc1ccc(S(=O)(=O)Nc2cc(C)on2)cc1	15.4
Cc1cccc(-c2cc3nc(C)cc(NCCCn4ccnc4)n3n2)c1	-59.3
CCCCCN=CC1=C(O)CC(c2ccccc2)CC1=O (stereo not drawn)	-6.98
Cc1onc(COc2ccccc2O)c1Br	11.2
OCCNc1c2ccccc2nc2ccccc12	-31
CC(C)c1ccc(NC2CCCN(C(=O)c3cccnc3)C2)cc1 (stereo not drawn)	0.148
O=C(CCN1C(=O)COc2ccccc21)NCc1cccnc1	6.28
O=C(CCC1CCCCC1)NNC(=O)NC12CC3CC(CC(C3)C1)C2	13.2
CCCCOc1ccc(C(=O)N/C(=C/C=C/c2ccccc2)C(=O)O)cc1	19.8

Compound	hERG current change (%, negative = inhibition) at 10uM [%]
CC(=O)n1cc([C@@H]2C=C(C(=O)N3CCN(Cc4ccc5c(c4)OCO5)CC3)O[C@H](OCCCCO)C2)c2ccccc21	-50.2
Cc1ccc(C(=O)OCc2nnc(-c3ccccc3)o2)cc1S(=O)(=O)N1CCOCC1	-26.7
Cc1ccc(C(=O)Nc2ccc(N3CCOCC3)cc2)cc1S(=O)(=O)N1CCCCC1	-10.1
Cc1c(NC(=O)COc2c(F)c(F)c(F)c(F)c2F)c(=O)n(-c2ccccc2)n1C	0.328
O=C(CSc1nc2c(c(=O)n1-c1ccccc1)SCC2)N1CCN(c2ccccc2)CC1	-76.5
CCO[C@@H]1OC(C(=O)Nc2ccccc2)=C[C@H](C)[C@H]1CCCO	1.08
COc1ccc(OCCOCCN2CCN(C)CC2)cc1.O=C(O)C(=O)O	-6.29
CCCCN(CC)c1nc(N)c(C#N)c(CC#N)c1C#N	-24.9
COc1ccc(-c2csc(NC(=O)CN3C(=O)CCC3=O)n2)cc1OC	11.4
COc1ccc(N2CCN(C(=O)CCc3ccc(S(=O)(=O)NCC(C)C)cc3)CC2)cc1	-57.1
CCOC(=O)C[C@H]1c2ccccc2S(=O)(=O)N1C1CC1	5.78
COc1cc(/C=N/NS(=O)(=O)c2ccc(Br)cc2)ccc1O	1.58
COC(=O)c1ccccc1C(=O)N1CCOCCN(C(=O)c2ccccc2C(=O)OC)CCOCC1	0.0748
N#Cc1cc([N+](=O)[O-])ccc1NCCc1ccccn1	-18.4
Cc1ccc(CC2CC(=O)N(CCc3ccc4c(c3)OCO4)C2=O)cc1 (stereo not drawn)	3.17
NNc1nc2sc3c(c2c(=O)[nH]1)CCc1ccccc1-3	7.46
O=C(CNC(=O)c1ccccc1)OCC(=O)N1N=C(c2ccc(Cl)cc2)CC1c1ccco1 (stereo not drawn)	-72.5
COCCN(C(=O)C1CC1)c1nnc(-c2cccc(C)c2)s1	-6.82
CC(C)n1c(-c2ccco2)csc1=Nc1cccnc1	-10.3
Cl.O=C(COc1ccc(Cl)cc1)NCCN1CCCC1	-40
CC1Cc2ccccc2N1CC(=O)NC(c1ccccc1)c1ccccc1.O=C(O)C(=O)O (stereo not drawn)	19.1
O=C(NNC(=O)c1cccc2ccccc12)c1ccccc1O	4.19

Compound	hERG current change (%, negative = inhibition) at 10uM [%]
Cc1ccc(NC(=O)CN(C)C(=O)c2ccc(Cl)c([N+](=O)[O-])c2)cc1	-52.1
CCn1cc(/C=C(\NC(=O)c2ccc(OC)c(OC)c2)C(=O)N2CCN(C)CC2)c2ccccc21	-32.8
CSCCCNC(=O)c1ccc(OC2CCN(C(=O)c3cccnc3)CC2)cc1	-11.4
COc1ccc(C(=O)NCC(=O)N2CCN(c3ccc(F)cc3)CC2)cc1	-1.94
O=C(N/N=C/c1ccccc1O)C1CC(=O)N(c2ccc(Cl)cc2)C1 (stereo not drawn)	8.21
COc1ccc(OC)c(NC(=O)CN2CCN(C(=O)c3ccco3)CC2)c1	-23.7
CCCCOc1ccc(NC(=O)CN2CCN(CC)CC2)cc1.Cl	-15.9
CSc1ccccc1NC(=O)N1CCCC(C(=O)c2ccc3c(c2)OCO3)C1 (stereo not drawn)	-39.8
COc1ccc(NC(=S)N2CCN(S(C)(=O)=O)CC2)cc1OC	4.68
O=C(N/N=C\c1ccc(Cl)s1)c1ccc(Cn2cccn2)o1	-57.2
Cc1ccc(C)c(NC(=S)N2CCN(c3cccc(C(F)(F)F)c3)CC2)c1	7.13
Cc1ccc(CSCCNC(=O)c2ccc(C)cc2)cc1	19.1
COCCN1CN(S(=O)(=O)c2ccccc2)c2nc3ccccc3nc21	-16.7
CCn1c(SC)nnc1-c1ccc(S(=O)(=O)N2CCCCC2)cc1	-12.1
CSCC(NS(=O)(=O)c1ccc(C)cc1)C(=O)O (stereo not drawn)	8.98
CC(C)(C)N(Cc1cc2ccccc2[nH]c1=O)C(=O)c1ccco1	8.21
O=C(c1ccccc1)c1cccc(NC(=O)c2ccc(Br)o2)c1	-61.1
COC(=O)c1ccc(NC(=O)CN2CCN(CC#N)CC2)cc1.O=C(O)C(=O)O	3.24
CCOC(=O)C1=C(C)NC(=O)NC1c1ccc(OC(=O)c2ccco2)cc1 (stereo not drawn)	-2.08
COc1ccc(N(C(=O)/C=C/c2ccc(OC)c(OC)c2)C2=CC3CCC(C2)N3C)cc1.Cl (stereo not drawn)	-69.6
CCOC(=O)c1ccc(NC(=S)N(CCN2CCCCCC2)Cc2cccs2)cc1	-11.6
